Here are results for five compounds from PubChem BioAssay.

In one test the target is Albumin (Bos taurus) (UniProt P02769). Description: bovine serum albumin binders on microarray, profiling panel, artefact control for SMM control protein annotation, biochemical, small-molecule microarray, Alexa647 label, 635/667 nm fluorescence (AID 1118).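 Also: score merges 667 nm emission intensity and signal-to-noise per printed compound spot.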 The following applies: BSA-A647 binding, fluorescence 635 nm, higher = more signal.
Test [1] is described as follows: small-molecule microarray binders of probe aXIP, primary screen, biochemical, NeuroSMM set, 635/667 nm fluorescence (AID 1119).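 Also: probe is the protein aXip251-270 applied at 1 µg/mL to compound-printed slides; binding of probe to printed compounds measured as 667 nm fluorescence plus signal to noise.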 The following applies: higher = more signal, called active from +8 up or from −8 down.
Test [2] is described as follows: small-molecule binders of probe aNOTCH3, primary screen, biochemical, small-molecule microarray, 635/667 nm fluorescence (AID 1120).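 Also: probe is a biotin-tagged antibody raised against NOTCH3 rather than NOTCH3 protein; score merges spot fluorescence near 667 nm with spot signal to noise.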 The settings on record: higher = more signal.
A short description of test [3]: small-molecule binders of probe aNOTCH2, primary screen, biochemical, small-molecule microarray, 635/667 nm fluorescence (AID 1121).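 Also: score merges feature fluorescence read at 667 nm with its signal to noise.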 The following applies: higher = more signal.
Test [4] deals with Carbonic anhydrase 2 (Homo sapiens) (UniProt P00918). Description: CAII small-molecule binders, profiling panel, biochemical, small-molecule microarray, Alexa647-labelled CAII (AID 1122). The settings on record: CAII-A647 binding fluorescence, higher = more signal.
Test [5] in a line: COS7 lysate on small-molecule microarray, probe aHis, 635 nm (AID 1123).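 Also: z-score combines 667nm fluorescence intensity with signal-to-noise per printed compound spot.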 The settings on record: COS7 cell lysate, fluorescence, higher = more signal.
The nature of test [6]: compound binding in COS7 lysate, probe aLAP1, primary screen, cell lysate, small-molecule microarray (AID 1124).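 Also: lysate comes from COS7 cells expressing LAP1 and is applied at 0.3 µg/mL; score merges spot fluorescence near 667 nm with signal-to-noise over triplicate slides.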 The following applies: probe aLAP1, fluorescence, higher = more signal.
In another test the test system is Sam68 (KHDRBS1). In words: Sam68 small-molecule binders, primary screen, biochemical, small-molecule microarray, 635 nm fluorescence (AID 1125).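 Also: score merges 667 nm channel intensity with signal to noise over triplicate slides.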 The settings on record: small-molecule microarray binding, higher = more signal.
The subject of test [7] is Chordin-like protein 2 (CHRDL2). In words: CHRDL2 small-molecule binders, primary screen, biochemical, small-molecule microarray, 635 nm fluorescence (AID 1126).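 Also: printed compound slides probed with Chrdl2 protein at 4 µg/mL for 1 h at 4 C; score merges 667 nm emission intensity with signal to noise over three replicate slides.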 The following applies: small-molecule microarray binding, fluorescence 635 nm; higher = more signal.
For test [8], the target named is Concanavalin-A (Canavalia ensiformis) (UniProt P02866). Description: ConA small-molecule binders, primary screen, artefact control for SMM control protein annotation, biochemical, small-molecule microarray, Alexa647 label, 635 nm (AID 1127).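 Also: z combines 667 nm emission intensity with signal-to-noise across three replicate slides.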 The settings on record: ConA-A647 binding fluorescence, higher = more signal.
Test [9] can be described thus: anti-His antibody binders, primary screen, artefact control for SMM control protein annotation, biochemical, small-molecule microarray, 635 nm fluorescence (AID 1128).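 Also: score merges feature fluorescence with signal-to-noise for each printed compound spot.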 The settings on record: anti-His Alexa647 antibody binding, higher = more signal.
Test [10] concerns Human papillomavirus type 1a E7 protein (residues 1-88). Description: HPV1a E7 small-molecule binders, primary screen, biochemical, small-molecule microarray, residues 1-88, 635 nm (AID 1129). The settings on record: small-molecule microarray binding, fluorescence 635 nm; higher = more signal.
Test [11] deals with Focal adhesion kinase 1 (Homo sapiens) (UniProt Q05397). In words: small-molecule microarray binders of FAK, primary screen, biochemical, 635/667 nm fluorescence, BSA, DTT (AID 1130).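 Also: composite of spot emission at 667 nm and signal to noise over triplicate slides.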 The following applies: PTK2 binding, 635 nm fluorescence, higher = more signal.
Test [12] deals with Fibrinogen (Alexa647-labelled). Description: fibrinogen binders on compound microarrays, profiling panel, artefact control for SMM control-protein annotation, biochemical, small-molecule microarray, 635/667 nm fluorescence (AID 1131).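 Also: z-score merges 667 nm fluorescence with per-spot signal-to-noise over triplicate slides.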 The following applies: fibrinogen-A647 binding fluorescence, higher = more signal.
The target in test [13] is Follistatin (Homo sapiens) (UniProt P19883). In words: follistatin binders on small-molecule microarrays, primary screen, biochemical, small-molecule microarray, 635/667 nm fluorescence (AID 1132). The settings on record: FST binding, 635 nm fluorescence, higher = more signal.
Test [14] deals with Fibroblast growth factor 2 (Homo sapiens) (UniProt P09038). In words: FGF2 binders on small-molecule microarrays, primary screen, biochemical, small-molecule microarray, 635/667 nm fluorescence (AID 1133). The settings on record: small-molecule microarray binding, FGF2, fluorescence 635/667; higher = more signal.
A short description of test [15]: mitochondrial membrane potential change in A549 cells, profiling panel, cell-based, JC-1 fluorescence, basal, 24 h, 100 nL (AID 1138).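 Also: A549 lung adenocarcinoma cells under basal conditions with no added stimulus; test concentration not given here.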 The following applies: higher = more signal.
A further test deals with Lefty1. Description: Lefty1 binders on small-molecule microarrays, primary screen, biochemical, small-molecule microarray, 635/667 nm fluorescence (AID 1139). The settings on record: small-molecule microarray binding, fluorescence 635/667; higher = more signal.
For test [16], the system named is wheat germ agglutinin (Triticum aestivum), Alexa647-labelled. Description: wheat germ agglutinin binders on compound microarrays, profiling panel, artefact control for SMM control-protein annotation, biochemical, small-molecule microarray, 635/667 nm fluorescence (AID 1140).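 Also: score merges 667 nm feature emission with signal to noise over triplicate slides.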 The following applies: WGA-A647 binding, 635 nm fluorescence, higher = more signal.
Test [17] has as its target Luciferin 4-monooxygenase (Photinus pyralis) (UniProt P08659). Description: firefly luciferase enzyme inhibitors, primary screen, biochemical, luminescence, purified enzyme, 2006 set (AID 1141).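 Also: cell-free assay with purified firefly luciferase at 100 ng per well in PBS; test concentration not given here.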 The following applies: SteadyGlo luminescence, 30 min, higher = more signal, called active from +8 up or from −8 down.

Each structure is given as a SMILES string. Activity calls are given as the source filed them.

Chain of Concanavalin-A (Canavalia ensiformis) (P02866 whole entry, looked up): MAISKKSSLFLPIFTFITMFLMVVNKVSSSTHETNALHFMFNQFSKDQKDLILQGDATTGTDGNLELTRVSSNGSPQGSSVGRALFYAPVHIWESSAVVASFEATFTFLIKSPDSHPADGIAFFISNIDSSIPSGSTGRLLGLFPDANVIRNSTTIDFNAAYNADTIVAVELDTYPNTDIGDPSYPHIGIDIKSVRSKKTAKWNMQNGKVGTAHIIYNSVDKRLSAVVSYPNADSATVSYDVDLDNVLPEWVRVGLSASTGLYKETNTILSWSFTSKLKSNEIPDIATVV
Chain of Fibroblast growth factor 2 (Homo sapiens) (P09038 whole entry, looked up): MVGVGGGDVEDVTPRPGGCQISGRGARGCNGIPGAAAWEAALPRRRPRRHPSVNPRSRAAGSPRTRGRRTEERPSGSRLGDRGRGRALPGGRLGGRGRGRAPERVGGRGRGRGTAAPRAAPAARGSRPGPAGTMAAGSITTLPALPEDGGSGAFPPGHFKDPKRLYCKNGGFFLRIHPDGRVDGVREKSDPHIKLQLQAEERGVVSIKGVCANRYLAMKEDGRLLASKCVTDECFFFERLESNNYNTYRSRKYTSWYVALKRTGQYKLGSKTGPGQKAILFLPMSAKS
Chain of Luciferin 4-monooxygenase (Photinus pyralis) (P08659 whole entry, looked up): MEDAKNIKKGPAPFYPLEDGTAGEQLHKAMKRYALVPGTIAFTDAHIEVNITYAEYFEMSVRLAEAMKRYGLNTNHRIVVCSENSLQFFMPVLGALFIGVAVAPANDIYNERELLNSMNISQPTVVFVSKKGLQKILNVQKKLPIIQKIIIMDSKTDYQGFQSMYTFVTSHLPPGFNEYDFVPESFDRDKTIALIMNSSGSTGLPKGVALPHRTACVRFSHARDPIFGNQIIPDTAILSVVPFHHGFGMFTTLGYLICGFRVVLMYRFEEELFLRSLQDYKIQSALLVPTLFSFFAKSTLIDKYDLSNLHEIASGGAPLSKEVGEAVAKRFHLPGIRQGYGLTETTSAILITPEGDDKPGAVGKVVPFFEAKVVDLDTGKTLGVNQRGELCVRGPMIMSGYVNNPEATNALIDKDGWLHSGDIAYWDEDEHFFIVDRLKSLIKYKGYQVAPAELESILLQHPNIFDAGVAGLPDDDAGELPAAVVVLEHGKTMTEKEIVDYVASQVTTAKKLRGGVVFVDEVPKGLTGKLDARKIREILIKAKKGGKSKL
Chain of Focal adhesion kinase 1 (Homo sapiens) (Q05397 whole entry, looked up): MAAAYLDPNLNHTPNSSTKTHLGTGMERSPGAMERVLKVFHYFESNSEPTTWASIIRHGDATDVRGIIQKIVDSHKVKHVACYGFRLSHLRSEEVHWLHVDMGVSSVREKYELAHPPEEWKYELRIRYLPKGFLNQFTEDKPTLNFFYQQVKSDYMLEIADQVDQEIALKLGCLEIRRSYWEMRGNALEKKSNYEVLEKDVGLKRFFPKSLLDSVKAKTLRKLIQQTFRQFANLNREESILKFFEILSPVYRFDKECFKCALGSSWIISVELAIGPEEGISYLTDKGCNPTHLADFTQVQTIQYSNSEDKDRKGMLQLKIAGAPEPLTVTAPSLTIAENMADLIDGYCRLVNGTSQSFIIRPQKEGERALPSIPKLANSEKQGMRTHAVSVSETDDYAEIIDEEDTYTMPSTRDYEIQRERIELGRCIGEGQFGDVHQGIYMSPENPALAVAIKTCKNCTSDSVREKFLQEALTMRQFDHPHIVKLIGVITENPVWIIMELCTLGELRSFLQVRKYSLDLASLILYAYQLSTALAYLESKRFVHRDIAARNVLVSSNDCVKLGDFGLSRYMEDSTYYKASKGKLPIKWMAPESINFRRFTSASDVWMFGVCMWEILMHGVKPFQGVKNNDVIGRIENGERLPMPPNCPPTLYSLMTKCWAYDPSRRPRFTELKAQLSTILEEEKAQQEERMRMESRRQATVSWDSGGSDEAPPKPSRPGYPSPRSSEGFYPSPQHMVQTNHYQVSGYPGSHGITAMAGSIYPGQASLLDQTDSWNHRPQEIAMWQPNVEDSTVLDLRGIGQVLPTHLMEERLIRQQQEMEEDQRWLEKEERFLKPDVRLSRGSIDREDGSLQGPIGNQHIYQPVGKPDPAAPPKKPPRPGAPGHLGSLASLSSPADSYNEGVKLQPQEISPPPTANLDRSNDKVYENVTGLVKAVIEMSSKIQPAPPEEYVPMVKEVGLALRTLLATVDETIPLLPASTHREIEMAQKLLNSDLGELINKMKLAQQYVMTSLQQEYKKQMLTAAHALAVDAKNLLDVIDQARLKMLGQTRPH
Chain of Albumin (Bos taurus) (P02769 whole entry, looked up): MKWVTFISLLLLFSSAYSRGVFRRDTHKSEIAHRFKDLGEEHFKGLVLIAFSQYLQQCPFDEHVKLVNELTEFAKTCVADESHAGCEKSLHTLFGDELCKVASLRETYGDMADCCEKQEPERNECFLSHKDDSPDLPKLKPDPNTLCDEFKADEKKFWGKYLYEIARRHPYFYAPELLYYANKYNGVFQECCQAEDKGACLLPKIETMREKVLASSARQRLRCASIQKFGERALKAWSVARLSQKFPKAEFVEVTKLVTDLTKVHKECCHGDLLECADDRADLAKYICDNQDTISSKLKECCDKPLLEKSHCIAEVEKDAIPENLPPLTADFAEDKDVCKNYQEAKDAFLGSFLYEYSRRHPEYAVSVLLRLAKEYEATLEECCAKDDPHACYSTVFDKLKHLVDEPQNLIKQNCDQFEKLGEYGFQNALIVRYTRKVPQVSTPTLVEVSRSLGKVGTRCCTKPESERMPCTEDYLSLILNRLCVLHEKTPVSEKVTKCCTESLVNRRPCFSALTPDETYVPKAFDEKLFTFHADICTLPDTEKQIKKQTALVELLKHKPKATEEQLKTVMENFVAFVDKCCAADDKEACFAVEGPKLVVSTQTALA
Chain of Follistatin (Homo sapiens) (P19883 whole entry, looked up): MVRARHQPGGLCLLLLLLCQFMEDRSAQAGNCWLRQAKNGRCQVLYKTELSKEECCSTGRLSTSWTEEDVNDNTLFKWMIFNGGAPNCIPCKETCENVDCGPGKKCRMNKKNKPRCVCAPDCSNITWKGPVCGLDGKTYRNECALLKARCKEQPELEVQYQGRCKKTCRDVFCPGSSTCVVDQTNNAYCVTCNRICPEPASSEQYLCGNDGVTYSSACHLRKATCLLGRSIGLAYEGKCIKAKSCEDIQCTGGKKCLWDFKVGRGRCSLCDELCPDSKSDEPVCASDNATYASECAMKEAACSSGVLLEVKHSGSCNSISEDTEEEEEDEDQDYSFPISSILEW

For the compound `CCCCCN1CC=CC23O[C@@H]4/C=C\CCC(C)OC(=O)C4[C@H]2C(=O)N(CCCCCO)[C@@H]3C1=O` (stereo not given in full), the composite z-score is -0.299 in the test with Albumin (Bos taurus); -0.149 in test [2]; -0.144 in [3]; 0.685 in test [4]; -0.389 in [5]; -0.29 in test [6]. For the same compound, the composite z-score in the test with Sam68 (KHDRBS1) is -1.09; in [7], -0.793; in [8] it was -0.541; in test [9], -0.0232; in [10], -0.413; in [11], -0.0791. The composite z-score is -1.46 in [12]; -0.35 in test [13]; 0.517 in test [14]; 0.184 in the test with Lefty1; 0.233 in test [16]. Further, the composite Z-score in [1] was -0.127 (inactive). Moreover, the z-score in test [15] is -0.108; in test [17], -2.73 (inactive).
Turning to `CCCC[C@H]1OB(O)C[C@H]2C1=C(C)C[C@H]1C(=O)N(Cc3ccccc3)C(=O)[C@H]12`, the composite z-score in the test with Albumin (Bos taurus) is 0.067; in [2] it was -0.0613; in [3] it was -0.126; in [4] it was 0.38; in test [5], 0.257; in test [6], -0.361. The composite z-score with Sam68 (KHDRBS1) is 0.663; in test [7], 0.472; in [8], 0.546; in [9], 0.201; in test [10], 0.366; in test [11], 0.553. For the same compound, the composite z-score in test [12] is 0.311; in test [13], 0.797; in [14], 1.26; in the test with Lefty1, 0.63; in [16], -0.144. Also, the composite Z-score in [1] was 0.252 (inactive). The figures for the z-score in test [15] and in test [17] were 0.625 and -1.15 (inactive), respectively.
For the compound `[N-]=[N+]=NCc1ccccc1[C@@H]1OC(c2ccc(OCCCO)cc2)=N[C@]1(Cc1ccccc1)C(=O)N1CCCCC1`, the composite z-score was 0.763 with Albumin (Bos taurus); 0.211 in [2]; 0.0215 in test [3]; 0.471 in [4]; 1.52 in test [5]; -0.0921 in test [6]. In addition, the composite z-score is 1.32 in the test on Sam68 (KHDRBS1); 0.581 in test [7]; 1.14 in [8]; 2.4 in [9]; 1.2 in test [10]; 0.0473 in [11]. Further, the composite z-score in [12] is 0.39; in test [13] it was 1.41; in test [14], 1.55; in the test with Lefty1 it was -0.0101; in test [16] it was 0.903. Also, the composite Z-score in test [1] is -0.623 (inactive). For the same compound, the values for the z-score in test [15] and in [17] were 2.06 and -1.22 (inactive), respectively.
In the case of `COCCOC(=O)N1C(=O)[C@@]2(c3cc(C#CCCO)ccc31)[C@H](c1ccc(O)cc1)N1[C@H](c3ccccc3)[C@H](c3ccccc3)OC(=O)[C@H]1[C@@H]2C(N)=O`, the composite z-score in the test with Albumin (Bos taurus) is 0.136; in [2], -0.0967; in [3], -0.0956; in test [4] it was 0.738; in test [5] it was 0.831; in test [6], 1.73. Besides, the composite z-score with Sam68 (KHDRBS1) is 0.761; in test [7], -0.552; in test [8], 0.59; in test [9], 3.05; in [10], 0.215; in test [11] it was 0.0329. The composite z-score was found to be 0.19 in test [12]; 0.931 in test [13]; 0.347 in test [14]; 0.296 with Lefty1; 0.0204 in [16]. In addition, the composite Z-score in test [1] is 0.257 (inactive). Also, the z-score was -0.444 in test [15] and 0.028 (inactive) in test [17].
Take `COC(=O)c1ccc(OC)c(/C=C\CC(OC(C)=O)c2ccccc2)c1` (stereo not given): the composite z-score in the test with Albumin (Bos taurus) was 0.652; in test [2], -0.276; in test [3], -0.149; in test [4], 0.971; in [5], 0.718; in test [6], -0.0984. The composite z-score in the test with Sam68 (KHDRBS1) was -0.215; in [7] it was 1.1; in test [8], 1.15; in [9], 0.838; in [10] it was 0.255; in test [11], -0.0638. The composite z-score amounted to 0.775 in [12]; 0.946 in [13]; 0.933 in test [14]; 0.741 in the test on Lefty1; 1.11 in test [16]. Moreover, the composite Z-score in test [1] was -0.192 (inactive). In addition, the z-score was -0.363 in test [15] and -0.454 (inactive) in [17].
